In PubChem BioAssay AID1159580 (chemical genetic matrix, 2015):
About 2,000 (36%) of roughly 5,500 compounds were called active. Another 18% or so got no clear call; they are omitted. Rule as the data show it: active = normalized growth mostly below about 0.91 (no sharp cut-off); inconclusive = no clear call, values can overlap the other calls; inactive = mostly above about 0.92. The list shows a part of the results.

Experiment: chemical genetic growth profiling, strain panel (AID 1159580);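 also: tested at 20 µM; growth read once vehicle control cultures reached saturation at 30 °C; 1 = growth at the plate median or of vehicle wells; lower values mean less growth of the strain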
Settings: growth OD
[1] = S. cerevisiae deletion strains, locus YCL061C, strain MRC1, stronger effect = lower value
[2] = S. cerevisiae deletion strains, locus YHR030C, strain SLT2, stronger effect = lower value
[3] = S. cerevisiae deletion strains, locus YJL187C, strain SWE1, stronger effect = lower value

Measured: normalized growth

CNS(=O)(=O)c1cc(Br)ccc1S(=O)c1ccccc1C(=O)O (stereo not given)
inactive: S. cerevisiae deletion strains, locus YAL013W, strain DEP1, stronger effect = lower value 1 | S. cerevisiae deletion strains, locus YBR229C, strain ROT2, stronger effect = lower value 1 | [1] 1 | S. cerevisiae deletion strains, locus YDL101C, strain DUN1, stronger effect = lower value 1.05 | S. cerevisiae deletion strains, locus YDR150W, strain NUM1, stronger effect = lower value 1.01 | S. cerevisiae deletion strains, locus YEL061C, strain CIN8, stronger effect = lower value 1.02 | S. cerevisiae deletion strains, locus YGR078C, strain PAC10, stronger effect = lower value 1.01 | [2] 0.98 | S. cerevisiae deletion strains, locus YHR087W, strain rtc3, stronger effect = lower value 1.03 | [3] 1 | S. cerevisiae deletion strains, locus YJR043C, strain POL32, stronger effect = lower value 1 | S. cerevisiae deletion strains, locus YJR075W, strain HOC1, stronger effect = lower value 0.997 | S. cerevisiae deletion strains, locus YKL190W, strain CNB1, stronger effect = lower value 0.982 | S. cerevisiae deletion strains, locus YLR039C, strain RIC1, stronger effect = lower value 1.01 | S. cerevisiae deletion strains, locus YLR058C, strain SHM2 (second series), stronger effect = lower value 0.992 | S. cerevisiae deletion strains, locus YLR085C, strain ARP6, stronger effect = lower value 0.983 | S. cerevisiae deletion strains, locus YLR262C, strain YPT6, stronger effect = lower value 1.02 | S. cerevisiae deletion strains, locus YMR219W, strain ESC1, stronger effect = lower value 1.01 | S. cerevisiae deletion strains, locus YMR263W, strain SAP30, stronger effect = lower value 0.984 | S. cerevisiae deletion strains, locus YMR307W, strain GAS1, stronger effect = lower value 0.942 | S. cerevisiae deletion strains, locus YNL153C, strain GIM3, stronger effect = lower value 1.03 | S. cerevisiae deletion strains, locus YNL298W, strain CLA4 (second series), stronger effect = lower value 0.995 | S. cerevisiae deletion strains, locus YNL322C, strain KRE1, stronger effect = lower value 1.01 | S. cerevisiae deletion strains, locus YNR030W, strain Alg12, stronger effect = lower value 1.03 | S. cerevisiae deletion strains, locus YOL006C, strain TOP1, stronger effect = lower value 0.975 | S. cerevisiae deletion strains, locus YPL055C, strain LGE1, stronger effect = lower value 1.04 | S. cerevisiae deletion strains, locus YPL241C, strain CIN2, stronger effect = lower value 1.04 | S. cerevisiae deletion strains, locus YPR135W, strain CTF4, stronger effect = lower value 1.15 | S. cerevisiae strains, strain wild type, stronger effect = lower value 0.968
active: S. cerevisiae deletion strains, locus YML094W, strain GIM5, stronger effect = lower value 1.15 [resistant]

CNS(=O)(=O)c1ccc(NC(=O)c2ccccc2C(=O)O)cc1
inactive: S. cerevisiae deletion strains, locus YAL021C, strain ccr4, stronger effect = lower value 1 | S. cerevisiae deletion strains, locus YAL026C, strain drs2, stronger effect = lower value 1 | S. cerevisiae deletion strains, locus YAL030W, strain snc1, stronger effect = lower value 1 | S. cerevisiae deletion strains, locus YBL061C, strain skt5, stronger effect = lower value 0.993 | S. cerevisiae deletion strains, locus YBR009C, strain hhf1, stronger effect = lower value 0.998 | S. cerevisiae deletion strains, locus YBR023C, strain chs3, stronger effect = lower value 1 | S. cerevisiae deletion strains, locus YBR171W, strain sec66, stronger effect = lower value 0.996 | S. cerevisiae deletion strains, locus YBR231C, strain swc5, stronger effect = lower value 0.991 | S. cerevisiae deletion strains, locus YBR279W, strain paf1, stronger effect = lower value 1 | S. cerevisiae deletion strains, locus YCL011C, strain gbp2, stronger effect = lower value 0.993 | S. cerevisiae deletion strains, locus YCL016C, strain dcc1, stronger effect = lower value 1 | [1] 1 | S. cerevisiae deletion strains, locus YCL069W, strain vba3, stronger effect = lower value 1 | S. cerevisiae deletion strains, locus YCR088W, strain abp1, stronger effect = lower value 0.999 | S. cerevisiae deletion strains, locus YDL005C, strain med2, stronger effect = lower value 1 | S. cerevisiae deletion strains, locus YDL040C, strain nat1, stronger effect = lower value 1 | S. cerevisiae deletion strains, locus YDR001C, strain nth1, stronger effect = lower value 0.996 | S. cerevisiae deletion strains, locus YDR069C, strain doa4, stronger effect = lower value 0.995 | S. cerevisiae deletion strains, locus YDR137W, strain rgp1, stronger effect = lower value 1.01 | S. cerevisiae deletion strains, locus YDR159W, strain sac3, stronger effect = lower value 0.982 | S. cerevisiae deletion strains, locus YDR195W, strain ref2 0.977 | S. cerevisiae deletion strains, locus YDR297W, strain sur2, stronger effect = lower value 0.995 | S. cerevisiae deletion strains, locus YDR334W, strain swr1, stronger effect = lower value 1 | S. cerevisiae deletion strains, locus YDR335W, strain msn5, stronger effect = lower value 1 | S. cerevisiae deletion strains, locus YDR392W, strain spt3, stronger effect = lower value 0.968 | S. cerevisiae deletion strains, locus YEL003W, strain gim4, stronger effect = lower value 0.994 | S. cerevisiae deletion strains, locus YEL037C, strain rad23, stronger effect = lower value 1.01 | S. cerevisiae deletion strains, locus YEL061C, strain CIN8 (second series), stronger effect = lower value 0.999 | S. cerevisiae deletion strains, locus YER015W, strain faa2, stronger effect = lower value 0.989 | S. cerevisiae deletion strains, locus YER016W, strain bim1, stronger effect = lower value 1.01 | S. cerevisiae deletion strains, locus YER111C, strain swi4, stronger effect = lower value 1 | S. cerevisiae deletion strains, locus YER155C, strain BEM2 (second series), stronger effect = lower value 1 | S. cerevisiae deletion strains, locus YFR010W, strain ubp6, stronger effect = lower value 1.01 | S. cerevisiae deletion strains, locus YGL167C, strain pmr1, stronger effect = lower value 0.993 | S. cerevisiae deletion strains, locus YGL173C, strain kem1, stronger effect = lower value 0.997 | S. cerevisiae deletion strains, locus YGL227W, strain vid30, stronger effect = lower value 0.998 | S. cerevisiae deletion strains, locus YGL240W, strain doc1, stronger effect = lower value 0.988 | S. cerevisiae deletion strains, locus YGL253W, strain hxk2, stronger effect = lower value 0.998 | S. cerevisiae deletion strains, locus YHR013C, strain ard1, stronger effect = lower value 0.997 | S. cerevisiae deletion strains, locus YHR027C, strain rpn1, stronger effect = lower value 0.992 | [2] 0.995 | S. cerevisiae deletion strains, locus YHR079C, strain IRE1, stronger effect = lower value 0.992 | S. cerevisiae deletion strains, locus YHR142W, strain chs7, stronger effect = lower value 1.02 | S. cerevisiae deletion strains, locus YJL092W, strain hpr5, stronger effect = lower value 0.995 | S. cerevisiae deletion strains, locus YJL095W, strain BCK1 (second series), stronger effect = lower value 0.99 | S. cerevisiae deletion strains, locus YJL095W, strain BCK1, stronger effect = lower value 0.981 | S. cerevisiae deletion strains, locus YJL115W, strain asf1, stronger effect = lower value 0.995 | S. cerevisiae deletion strains, locus YJL129C, strain trk1, stronger effect = lower value 1.02 | S. cerevisiae deletion strains, locus YJL154C, strain vps35, stronger effect = lower value 0.997 | S. cerevisiae deletion strains, locus YJL164C, strain tpk1, stronger effect = lower value 1.01 | S. cerevisiae deletion strains, locus YJL166W, strain qcr8, stronger effect = lower value 0.998 | [3] 0.99 | S. cerevisiae deletion strains, locus YJR066W, strain TOR1, stronger effect = lower value 0.931 | S. cerevisiae deletion strains, locus YKL160W, strain elf1, stronger effect = lower value 1.01 | S. cerevisiae deletion strains, locus YKR026C, strain gcn3, stronger effect = lower value 0.979 | S. cerevisiae deletion strains, locus YKR091W, strain srl3, stronger effect = lower value 0.994 | S. cerevisiae deletion strains, locus YLL001W, strain dnm1, stronger effect = lower value 1.01 | S. cerevisiae deletion strains, locus YLL026W, stronger effect = lower value 0.995 | S. cerevisiae deletion strains, locus YLL041C, strain sdh2, stronger effect = lower value 1 | S. cerevisiae deletion strains, locus YLR027C, strain aat2, stronger effect = lower value 1 | S. cerevisiae deletion strains, locus YLR113W, strain HOG1, stronger effect = lower value 0.969 | S. cerevisiae deletion strains, locus YLR221C, strain rsa3, stronger effect = lower value 1 | S. cerevisiae deletion strains, locus YLR258W, strain gsy2, stronger effect = lower value 0.998 | S. cerevisiae deletion strains, locus YLR262C, strain YPT6 (second series), stronger effect = lower value 0.992 | S. cerevisiae deletion strains, locus YLR320W, strain mms22, stronger effect = lower value 1 | S. cerevisiae deletion strains, locus YLR342W, strain FKS1, stronger effect = lower value 0.994 | S. cerevisiae deletion strains, locus YLR357W, strain rsc2, stronger effect = lower value 0.994 | S. cerevisiae deletion strains, locus YLR370C, strain arc18, stronger effect = lower value 0.995 | S. cerevisiae deletion strains, locus YLR384C, strain iki3, stronger effect = lower value 0.992 | S. cerevisiae deletion strains, locus YML120C, strain ndi1, stronger effect = lower value 0.992 | S. cerevisiae deletion strains, locus YMR058W, strain fet3, stronger effect = lower value 0.998 | S. cerevisiae deletion strains, locus YMR125W, strain sto1, stronger effect = lower value 0.994 | S. cerevisiae deletion strains, locus YMR129W, stronger effect = lower value 1.01 | S. cerevisiae deletion strains, locus YMR205C, strain PFK2, stronger effect = lower value 0.967 | S. cerevisiae deletion strains, locus YMR231W, strain pep5, stronger effect = lower value 0.998 | S. cerevisiae deletion strains, locus YNL071W, strain lat1, stronger effect = lower value 1.01 | S. cerevisiae deletion strains, locus YNL183C, strain NPR1, stronger effect = lower value 0.933 | S. cerevisiae deletion strains, locus YNL209W, strain ssb2, stronger effect = lower value 0.997 | S. cerevisiae deletion strains, locus YNL248C, strain rpa49, stronger effect = lower value 0.998 | S. cerevisiae deletion strains, locus YNL322C, strain KRE1 (second series), stronger effect = lower value 0.998 | S. cerevisiae deletion strains, locus YNR049C, strain mso1, stronger effect = lower value 1 | S. cerevisiae deletion strains, locus YOR001W, strain rrp6, stronger effect = lower value 1 | S. cerevisiae deletion strains, locus YOR070C, strain gyp1, stronger effect = lower value 0.999 | S. cerevisiae deletion strains, locus YOR080W, strain dia2, stronger effect = lower value 0.994 | S. cerevisiae deletion strains, locus YOR083W, strain WHI5, stronger effect = lower value 0.997 | S. cerevisiae deletion strains, locus YOR106W, strain vam3, stronger effect = lower value 1.01 | S. cerevisiae deletion strains, locus YOR231W, strain MKK1, stronger effect = lower value 0.991 | S. cerevisiae deletion strains, locus YOR265W, strain rbl2, stronger effect = lower value 1.01 | S. cerevisiae deletion strains, locus YOR270C, strain vph1, stronger effect = lower value 1.03 | S. cerevisiae deletion strains, locus YOR290C, strain snf2, stronger effect = lower value 0.995 | S. cerevisiae deletion strains, locus YPL051W, strain arl3, stronger effect = lower value 1.02 | S. cerevisiae deletion strains, locus YPL078C, strain atp4, stronger effect = lower value 1.02 | S. cerevisiae deletion strains, locus YPL106C, strain sse1, stronger effect = lower value 0.984 | S. cerevisiae deletion strains, locus YPL240C, strain hsp82, stronger effect = lower value 0.992 | S. cerevisiae deletion strains, locus YPL256C, strain CLN2, stronger effect = lower value 0.987
